# Sampled rows, rich in hits. Any-hit rate of the full collection: about 15%.
# TDP1 cell CPT – DT40-hTDP1 cell growth loss with CPT | 420,000 tested, 12% active | Potency, µM (top dose mostly 46.2 µM), inactives show top-dose activity change, negative = growth inhibition, hits mostly inhibitors | chicken DT40 Tdp1-/-;hTDP1 cells + 20 nM CPT, ATP luminescence, 48 h; note: nearly all actives have a fitted effect of over 55% in size
#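 Cell growth measured by CellTiter-Glo luminescence after a minimum 48 h, 37 C compound exposure with 20 nM CPT in Tdp1-knockout DT40 cells stably expressing hTDP1, seeded 400/well; qHTS titration format.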
# RORg inh – blocks mouse ROR gamma transcriptional activity | P51450 | Drosophila S2 Gal4-RORgamma UAS-luciferase reporter, 20 h | Potency, µM (highest dose often 53.6 µM), without a hit: top-dose activity change, negative = inhibition, usual class: inhibitors | 310,000 tested, 5.4% active | AID 2551; note: nearly all actives have a fitted effect of over 60% in size
# Target sequence (P51450 whole entry, looked up, the tested form may be a part): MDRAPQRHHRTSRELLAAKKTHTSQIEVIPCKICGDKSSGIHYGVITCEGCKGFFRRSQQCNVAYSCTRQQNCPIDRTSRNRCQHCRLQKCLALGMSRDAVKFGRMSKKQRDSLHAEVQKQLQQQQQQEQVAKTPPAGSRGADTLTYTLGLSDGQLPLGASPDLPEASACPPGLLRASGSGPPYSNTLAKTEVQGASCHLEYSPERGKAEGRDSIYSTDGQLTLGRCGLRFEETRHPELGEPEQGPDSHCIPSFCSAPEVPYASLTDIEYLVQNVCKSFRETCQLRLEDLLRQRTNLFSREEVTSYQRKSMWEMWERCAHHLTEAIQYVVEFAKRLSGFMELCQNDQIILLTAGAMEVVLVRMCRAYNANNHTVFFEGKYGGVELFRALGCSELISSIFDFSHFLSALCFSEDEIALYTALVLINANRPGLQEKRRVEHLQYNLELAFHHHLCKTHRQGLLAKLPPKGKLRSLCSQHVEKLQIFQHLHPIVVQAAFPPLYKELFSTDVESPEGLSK
#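 Luciferase reporter read in Schneider cells carrying Gal4-RORγ (mouse) and UAS-Photinus luciferase; cells given compound 1 h before 700 uM copper sulfate induction, then incubated 20 h at ambient temperature.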
# ELG1 repair inh – ELG1-dependent DNA repair inhibition; HEK293T ELG1-luciferase reporter, luminescence, 16 h; DNA damage induced by 5-fluorouridine; Potency, µM (doses to about 46.1 µM), without a hit: at the highest dose activity change, negative = inhibition, usual class: inhibitors; 330,000 tested, 2.3% active; AID 504467; note: nearly all actives have a fitted effect of over 55% in size
#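 Overnight (16 hr) co-exposure of 2,000 cells/well to 5-fluorouridine and compound at 37 °C preceded detection. Luciferase was quantified via ONE-Glo luminescence; loss of signal denotes inhibition.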
# ALOX12 inh – inhibitors of human 12S-lipoxygenase ALOX12; P18054; purified 12hLO, xylenol orange hydroperoxide absorbance; Potency, µM (highest dose often 108 µM), for the others: at the top dose activity change, negative = inhibition, usual class: inhibitors; AID 1671190; 580,000 tested, 1.1% active
#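 Hydroperoxide product was detected by ferrous iron/xylenol orange as the 573 to 405 nm absorbance ratio. Arachidonic acid at 40 uM (final) was turned over for 30 min at room temperature by 150 nM human 12hLO, pH 7.0 Hepes buffer, after 15 min compound preincubation.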
# Gal4-VP16 FLuc – inhibits Gal4-VP16 luciferase reporter, ROR gamma counter-screen | Drosophila S2 Gal4-VP16 UAS-luciferase, luminescence, 20 h | Potency, µM (series often up to 53.6 µM), for inactives: at the highest dose activity, negative = inhibition, actives largely listed as inhibitors | 310,000 tested, 3.5% active;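 note: Gal4-VP16 expression switched on by copper sulfate through the metallothionein promoter; nearly all actives have a fitted effect of over 50% in size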
# TDP1 cell noCPT – qHTS for Inhibitors of human tyrosyl-DNA phosphodiesterase 1 (TDP1): qHTS in cells in absence of CPT. 420,000 tested, 15% active. Potency, µM (highest dose often 46.2 µM), inactives show at the top dose activity change, negative = growth inhibition, actives largely listed as inhibitors. DT40 Tdp1-/- hTDP1 cells, no CPT, ATP luminescence, 48 h; note: nearly all actives have a fitted effect of over 55% in size
#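 Compound effects on proliferation are scored in DT40 Tdp1-/-;hTDP1 cells in the absence of CPT. ATP levels (CellTiter-Glo luminescence) are recorded after a ≥48 hr, 37 °C incubation.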
# * marks the source's active call; other numbers are inactive results; ? = inconclusive; / = not tested or not shown. Calls come from the whole dose curve; as a rule, active = well fitted curve in the direction sought with a large enough effect; inconclusive = small, poorly fitted or top-dose-only effect, or another doubt; inactive = no such curve, though single readings can be large; an effect the other way counts as inactive or inconclusive. % is set by controls: 0 for no effect and ±100 for the full control effect; potency is the fitted concentration of half-maximal effect.
SMILES,TDP1 cell CPT,RORg inh,ELG1 repair inh,ALOX12 inh,Gal4-VP16 FLuc,TDP1 cell noCPT
CSc1cccc(N2CC(C(=O)Nc3cccc(S(=O)(=O)N4CCCC4)c3)CC2=O)c1 (stereo not drawn),21µM*,/,?,28µM*,/,15µM*
Cc1cccc(C(=O)N2CCC(=O)N(C(COCc3ccccc3)Cc3ccccc3)CC2)c1 (stereo not drawn),?,2%,-5%,0%,-5%,26µM*
CN(CCCc1[nH]nc(N)c1C#N)c1nc(-c2ccncc2)nc2ccccc12,/,/,/,5%,/,/
Cc1occc1-c1nc(-c2ccc(Br)cc2)no1,/,/,/,-54%,/,/
COC(=O)c1[nH]c(=O)c2ccccc2c1OCc1ccccc1,-15%,-8%,-2%,?,-4%,-17%
CCn1c(SCC(=O)c2ccc[nH]2)nnc1-c1ccccc1,/,/,/,-21%,/,/
O=C(Nc1ccccc1O)c1cc(-c2cccnc2)nc2ccccc12,/,/,/,4%,/,/
CCCCCCCCNc1ccccc1S(=O)(=O)NCc1ccccc1,?,/,-9%,25%,/,18µM*
C#CCN1C=CC(=O)[C@@H](OC(=O)Nc2ccc(C)cc2)[C@H]1c1ccccc1Br,?,/,/,-9%,/,?
COc1ccc(N=C2SC(CC(=O)Nc3ccccc3)C(=O)N2Cc2ccccn2)cc1 (stereo not drawn),29µM*,8%,?,2%,-5%,23µM*
COCc1oc2ccc(NS(=O)(=O)c3ccc(C)cc3)cc2c1C(=O)OC,3.7µM*,/,/,-11%,/,2.3µM*
CC(C)NC(=O)N1CCN(S(=O)(=O)c2ccccc2)[C@@H](C(=O)N[C@H](Cc2c[nH]c3ccccc23)C(N)=O)C1,/,/,/,2%,/,/
COc1ccccc1/C=N/n1c(C)nnc1-n1nc(C)cc1C,-28%,11%,11%,20%,-10%,-3%
Cc1ccc(C(=O)Nc2cccc(S(=O)(=O)N3CCCC3)c2)o1,-15%,/,21%,6%,/,8%
O=C(c1cccc(Oc2ccccc2)c1)N1CC[C@@]2(O)CCNC[C@H]2C1,/,/,/,7%,/,/
CCCN1C(=O)CCc2cc(NS(=O)(=O)CC)ccc21,/,/,/,-1%,/,/
CC(C)(C)c1ccccc1OCC(=O)Nc1ccccc1C(=O)NCc1cccnc1,?,13%,?,-3%,3%,16µM*
CCCOc1cccc(C(=O)NC(=S)Nc2ccccc2)c1,?,8.9µM*,?,16µM*,?,?
COc1ccc(C2C(C#N)=C(N)N(c3sc4c(c3C#N)CCCC4)C3=C2C(=O)CC(C)(C)C3)cc1OC (stereo not drawn),18µM*,5%,-27%,-19%,-1%,?
O=C(OCc1cn([C@H]2CN(C(=O)c3cccs3)[C@@H](c3ccccc3)C[C@@H]2O)nn1)c1ccccc1,?,/,/,?,/,15µM*
COc1cc(C(=O)ON=C2C(C)=CC(=O)C=C2C)cc(OC)c1OC,-13%,-40%,?,5%,-21%,1%
O=C(CC1C(=O)N(c2ccccc2)C(=O)N1CCc1cccs1)Nc1ccc(Cl)cc1 (stereo not drawn),21µM*,/,/,?,/,?
CCNc1nc(NCC)nc(N/N=C/c2cc(OC)c(OC)c(OC)c2)n1,?,?,?,222%,0%,?
COc1ccc2[nH]cc(CCNc3ncnc4ccc(-c5ccccc5OC)cc34)c2c1,?,53%,/,-2%,7%,?
COc1cccc(/C=C2\C(=O)N(c3cccc(C)c3)C(=O)c3ccccc32)c1,26µM*,?,?,-24%,?,?
SMILES,TDP1 cell CPT,RORg inh,ELG1 repair inh,ALOX12 inh,Gal4-VP16 FLuc,TDP1 cell noCPT
Cc1oc(-c2ccc(Cl)cc2)nc1CN1CCC(C(=O)NCCCN2CCOCC2)CC1,29µM*,-1%,-4%,-3%,-6%,?
CCOC(=O)C1(Cc2ccccc2F)CCCN(C(=O)c2cccc(C(=O)OC)c2)C1 (stereo not drawn),/,/,/,60%,/,/
CCc1cc(C(=O)/C=C/c2cc3c(cc2C)OCCO3)c(O)cc1O,13µM*,/,/,/,/,11µM*
COc1ccc(CCn2c(=O)c3cccnc3n(CC(=O)Nc3cccc(C)c3)c2=O)cc1OC,-15%,/,/,-13%,/,-13%
Cc1ccc(N2CCCn3c2nc2c3c(=O)n(CC(=O)OCc3ccccc3)c(=O)n2C)cc1C,/,7%,0%,/,3%,/
CCOC(=O)c1ccc(NC(=O)CCc2nc(-c3ccccc3Cl)no2)cc1,16µM*,?,-5%,13%,-20%,15µM*
COc1c(/C=N/Nc2nc(N3CCCCC3)nc(N3CCCCC3)n2)cccc1[N+](=O)[O-],?,0.32µM*,-2%,0%,14%,?
COc1ccc2c3c(ccc2c1)C(=O)/C(=C/O)CC3,?,/,/,25µM*,/,16µM*
CCCN(CCC)C(=O)CSc1nc2sc3c(c2c(=O)n1-c1ccccc1)CCN(C(C)=O)C3,?,/,/,-19%,/,-26%
O=C(Nc1ccccc1)c1ccc(N2CCN(c3ccccc3)CC2)c(S(=O)(=O)N2CCOCC2)c1,7%,-21%,?,0%,-6%,17%

# Assay outcomes from PubChem.
